Assay outcomes as filed in PubChem.
E coli growth-1 – counter-screen for AddAB inhibitors: E. coli growth inhibition; E. coli V3065 growth, OD600 absorbance, 18 h; inhibition, % at 11.9 µM; AID 449728; hit rate 0.27% among 330,000;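 active = inhibition above the campaign's mean inhibition across all tested compounds plus 3 SD, cut at about 9.9% in these data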;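 also: uninfected addAB+ strain grown without phage in ampicillin broth; 0% = DMSO wells and 100% = ciprofloxacin 0.95 µg/ml wells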
phage Ecoli inh – E. coli growth loss with phage present | hit rate 0.26% among 360,000 | inhibition, % at 11.9 µM | growth absorbance; in the data active = inhibition above about 11%
E coli growth-2 – inhibitors of Escherichia coli growth; OD600 absorbance (concentration not given with the values); OD600, 23 h; stronger effect = lower value; hit rate 0.21% among 330,000; AID 1053175;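 active = OD600 absorbance below the run mean of sample wells minus 3.6 SD, in any replicate, cut at about 0.56 in these data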
AddAB inh – less growth of phage-infected E. coli with AddAB | AID 435030 | hit rate 0.29% among 330,000 | E. coli expressing H. pylori AddAB, absorbance growth | inhibition, % at 11.9 µM; in the data active = inhibition above about 12%;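 also: 0% = vehicle wells of infected cells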
Tat export inh – E. coli Tat transport inhibition; E. coli MC4100 TorA-mCherry Tat export, fluorescence; inhibition, % at 10 µM; hit rate 0.036% among 340,000;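 active = mean replicate inhibition at least 50% and at least half of replicates individually reaching 50%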;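 also: exported cargo escapes ClpAP degradation while cytoplasmic cargo is degraded and loses fluorescence; 0% = median of neutral control wells and 100% = median of NaSCN control wells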
RecBCD conf – confirmation: growth loss of phage-infected RecBCD+ E. coli (RecBCD inhibitor screen) | shares compounds with phage Ecoli inh | E. coli V66 + T4 2- phage, growth OD | inhibition, % at 11.9 µM | hit rate 45% among 890;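 active = mean inhibition over triplicates exceeding the hit threshold derived in the original primary screen, cut at about 11% in these data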
Ecoli viability – bacterial viability inhibition counter-screen for RecBCD; shares compounds with phage Ecoli inh; E. coli viability, absorbance (OD) growth; inhibition, % at 11.9 µM; hit rate 29% among 890; in the data active = inhibition above about 20%;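 also: E. coli strain V66 grown with compound alone and no phage infection; 0% = bacteria with DMSO vehicle only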
AddAB counter – growth loss of phage-infected AddAB E. coli, RecBCD counter-screen; hit rate 45% among 890; E. coli expressing H. pylori AddAB + T4 phage, OD growth; gene 2 mutant T4, recBCD-deleted host; AID 651984; shares compounds with phage Ecoli inh; inhibition, % at 11.9 µM;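 active = mean inhibition above the solvent-only control wells' mean plus 3 SD, cut at about 22% in these data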;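 also: higher means less bacterial growth from phage killing when AddAB is blocked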
Active calls of the source: *; ? = inconclusive; · = no result given. In the library only some 0.5% were active in any assay of this set; here they are far more common.

SMILES	E coli growth-1	phage Ecoli inh	E coli growth-2	AddAB inh	Tat export inh	RecBCD conf	Ecoli viability	AddAB counter
COc1ccc(C)c2sc(=NC(=O)c3ccccc3)n(C)c12	0	100*	0.78	-4	-10	-1	1	1
CCC(C)C1CNCCN1CC1(c2ccccc2)CC1 (stereo not drawn)	·	·	0.68	·	·	·	·	·
CCSCCc1nnc(NC(=O)Nc2cccc(C(F)(F)F)c2)s1	5	11*	0.69	5	-8	4	7	5
Cc1ccc(C(=O)CC(=O)COc2ccc(Cl)cc2C)cc1	-4	12*	0.64	-4	0	7	9	5
COc1ccc(CNC(=O)C2CC=CC3CCN(Cc4ccccc4)C(=O)C32)cc1 (stereo not drawn)	·	·	0.66	·	·	·	·	·
C=CCC(Cc1ccc(F)cc1)C(=O)OCC1CCCN1C(=O)C(CC=C)CC(=O)NCCO (stereo not drawn)	·	·	0.71	·	·	·	·	·
CC(NC(=O)C1CCCCC1)C(c1cccs1)N1CCOCC1 (stereo not drawn)	-2	97*	0.75	1	0	2	2	2
O=C(/C=C/c1ccc([N+](=O)[O-])cc1)c1cccs1	2	3	0.7	0	-1	·	·	·
COc1cccc(C(=O)Nc2nnc(-c3ccc(Cl)cc3)o2)c1	-4	-5	0.59	4	-4	·	·	·
Nc1nc(=O)n(C2CC(O)C(CO)O2)cc1F (stereo not drawn)	·	87*	·	·	?	78*	77*	90*
S=C(Nc1ccc(Br)cc1)NC1CCCCC1	6	12*	0.67	8	0	3	5	5
Cc1ccc(-c2nc3ccc(Cl)cc3c(=O)n2O)cc1	7	11*	0.66	4	-6	5	7	10
Cc1cc(NS(=O)(=O)c2ccc(NC(=S)Nc3ccc(Cl)cc3C)cc2)no1	5	12*	0.7	6	-14	3	2	12
O=C(Nc1ccc(Cl)cc1)c1cc2c(cc1O)[nH]c1ccccc12	10*	12*	0.17*	11	0	10	14	4
CCNS(=O)(=O)c1ccc(NC(=O)Cn2nc(C(F)(F)F)cc2C)cc1	11*	12*	0.69	11	-10	5	6	7
CC(=O)c1cn(CC(=O)Nc2ccccc2)c2ccccc12	11*	12*	0.69	14*	-2	5	9	2
Cc1nnc(SCC2=C(C(=O)O)N3C(=O)[C@@H](NC(=O)Cn4cnnn4)[C@H]3SC2)s1	1	94*	0.045*	-1	-6	102*	104*	3
CCC(C)Sc1ccc(C2N[C@@](C)(C(=O)OC)C3C(=O)N(CC)C(=O)C23)cc1 (stereo partly drawn)	·	·	0.69	·	·	·	·	·
O=C(NNC(=O)c1ccc2ccccc2c1O)Nc1ccc(F)cc1	9	12*	0.73	10	-2	5	6	8
CCCCN1CCNCC1Cc1ccccc1 (stereo not drawn)	·	·	0.69	·	·	·	·	·
CCN(CC)c1ccc(/C=N/Nc2nc3ccccc3[nH]2)c(O)c1	2	15*	·	-1	-7	8	13	16
COc1cccc(-c2cnc(C(O)c3cccc(OC)c3)[nH]2)c1 (stereo not drawn)	·	11*	·	·	·	3	6	-10
O=C(/C=C/c1ccc([N+](=O)[O-])cc1)c1ccccc(=O)c1O	·	16*	·	·	11	10	12	-1
Cc1cc(C)cc(C(O)c2ncc(-c3ccc4ccccc4c3)[nH]2)c1 (stereo not drawn)	·	18*	·	·	·	12*	15	26*
O=C(NCc1ccc2c(c1)CCO2)Nc1cccc(C(F)(F)F)c1	-1	11*	0.66	3	5	0	0	5
CCC(=O)NC(c1ccco1)c1cc(Br)c2cccnc2c1O (stereo not drawn)	·	20*	·	·	·	6	10	18
CN1CCN(C(=O)/C=C/c2ccc([N+](=O)[O-])o2)CC1	·	17*	0.43*	·	4	12*	13	82*
CCN(CC)C(=O)c1ccc(/C=C/c2c[nH]c3ccccc23)[n+](C)c1	0	1	0.72	2	-5	·	·	·
C=CCN=c1scc(-c2ccco2)n1/N=C/c1ccc(O)c(O)c1O	7	11*	·	6	11	6	7	3
